Experimental data taken from PubChem BioAssay AID504583 (Broad Institute, 2011).
Measured potencies and affinities stand elsewhere. Inconclusive results are not listed.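 How the source made its calls: active means lowers substrate conversion with a fitted half-maximal potency at most ten times the top dose, in every run; inconclusive means runs disagree, or flat weak or poorly fitted curves; inactive means every run inactive, flat, weak or opposite direction.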

molecular target: cAMP-dependent protein kinase catalytic subunit alpha (Homo sapiens) (UniProt P17612); test: inhibition of human PKA kinase activity – biochemical, Caliper mobility shift, dry powder samples, dose response (AID 504583); details: recombinant PKA, Caliper peptide phosphorylation % conversion; series mostly up to 10 µM; % substrate conversion (lower = inhibition): at the top concentration

% substrate conversion (lower = inhibition), inactive:
CN1CCN(c2ccc(Nc3ncc4c(n3)N(C)c3ccccc3C(=O)N4C)cc2)CC1 27.9%
CC(Oc1ccc2c(c1)c1ccnc3c4ccccc4c(=O)n2c13)C(=O)NCCN1CCOCC1 (centres undefined) 35.1%
COc1cc(N2CCC(O)CC2)ccc1Nc1ncc2c(n1)N1CCc3cccc(c31)C(=O)N2C 29.5%
COc1cc(/C=C2\SC(N)=NC2=O)ccc1O 30.5%
COc1cc(N2CCN(C)CC2)ccc1Nc1ncc2c(n1)N(C)c1sccc1C(=O)N2C 28.3%
O=C(Nc1ccccc1-c1ccccc1)c1ccc(Br)o1 30.1%
COc1cc(N2CCC(N3CCN(C)CC3)CC2)ccc1Nc1ncc2c(n1)N(C1CCCC1)C(C)CC(=O)N2C (centres undefined) 26.4%
CCCn1c(NC(=O)c2cccc(S(=O)(=O)N3CCCC3)c2)nc2ccccc21 26.1%
COc1cc(N2CCN(C)CC2)ccc1Nc1ncc2c(n1)N1CCC[C@H]1CC(=O)N2C 30.5%
CCOc1ccccc1C(=O)Nc1cc(Cl)ccc1O 34.3%
Oc1ccc(Nc2nc(-c3ccccc3O)nc3ccccc23)cc1 26.3%
COc1cc(/C=C2\SC(=Nc3ccccc3OC)NC2=O)ccc1O 23.2%
COc1cc(N2CCN(C)CC2)ccc1Nc1ncc2c(n1)N(C)c1ccccc1C(=O)N2C 29.4%
CC(=O)N(C)c1ccc(N=Cc2c(O)ccc3ccccc23)cc1 32.2%
Cc1ncc(/C=C2\C(=O)Nc3ccccc32)[nH]1 26.6%
O=C(Nc1ccccc1-c1nc2ccccc2[nH]c1=O)c1cccs1 28.3%
COc1cc(N2CCN(C)CC2)ccc1Nc1ncc2c(n1)N(C1CCCC1)C(C)CC(=O)N2C (centres undefined) 28.5%
O=C1NC(=NCc2ccccc2)S/C1=C/c1ccc(O)cc1 27.7%
COc1cc(/C=N/n2c(-c3ccccc3)n[nH]c2=S)ccc1O 31.8%
COc1cc(C(=O)N2CCC(N3CCN(C)CC3)CC2)ccc1Nc1ncc2c(n1)N(C)c1ccccc1C(=O)N2C 27.9%
COc1cc(N2CCC(N3CCN(C)CC3)CC2)ccc1Nc1ncc2c(n1)N1CCC[C@H]1CC(=O)N2C 29.8%
O=C1NCCCc2c1oc1ccc(O)cc21 27.7%
COc1cc(C(=O)NC2CCN(C)CC2)ccc1Nc1ncc2c(n1)N(C1CCC(O)CC1)CCC(=O)N2C (centres undefined) 31.3%
CC(C)n1cnc2c(Nc3cccc(Cl)c3)nc(NCCO)nc21 29.7%
